Assay [1] can be described thus: qHTS RealTime-Glo MT Cell Viability Assay in HEK293 cells - 16 hour (AID 1224872). Also: nearly all actives have a fitted effect of over 50% in size. Also: potency is read from the fitted curve at half-maximal effect. In outline:
(§1)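 Reads taken at 0, 8, 16, 24, 32 and 40 h from the same wells. HEK293 cells (600/well) carried RealTime-Glo reagents from seeding, with compound added after a 5 h settle at 37 C.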

Assay [2] can be described thus: qHTS RealTime-Glo MT Cell Viability Assay in HepG2 cells - 8 hour (AID 1224873). Also: nearly all actives have a fitted effect of over 55% in size. The procedure, abridged:
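HepG2 cells mixed with RealTime-Glo MT reagents (NanoLuc plus cell-permeant prosubstrate) were seeded at 600 cells/well, incubated 5 h at 37 C/5% CO2, then pinned with compounds in DMSO; nonlytic luminescence tracked viability during 40 h treatment.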

Assay [3] is described as follows: A CellTox Green Cytotoxicity Assay to monitor cytotoxicity in HEK293 cells - 24 hour (AID 1224875). Also: nearly all actives have a fitted effect of over 45% in size. Also: potency is read from the fitted curve at half-maximal effect. The procedure, abridged:
(§2)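 HEK293 cells, 600/well, were preincubated 5 hours and then exposed to compounds at 37 C for up to 40 hours. A cell-impermeant cyanine dye staining dead-cell DNA was read by fluorescence at 0, 8, 16, 24, 32 and 40 h time points.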

Assay [4] can be described thus: A CellTox Green Cytotoxicity Assay to monitor cytotoxicity in HepG2 cells - 16 hour (AID 1224876). Also: nearly all actives have a fitted effect of over 45% in size. Also: potency is read from the fitted curve at half-maximal effect. The procedure, abridged:
(§3)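 HepG2 cells, 600/well, preincubated 5 h with CellTox Green dye, then exposed to Tox21 compounds in DMSO at 37 C for up to 40 h. Dead-cell DNA fluorescence read at the indicated time point.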

Assay [5] is described as follows: A CellTox Green Cytotoxicity Assay to monitor cytotoxicity in HepG2 cells - 24 hour (AID 1224878). Also: nearly all actives have a fitted effect of over 45% in size. Also: potency is read from the fitted curve at half-maximal effect. In outline: as §3
Assay [6] is described as follows: A CellTox Green Cytotoxicity Assay to monitor cytotoxicity in HepG2 cells - 40 hour (AID 1224879). Also: nearly all actives have a fitted effect of over 40% in size. Also: potency is read from the fitted curve at half-maximal effect. The procedure, abridged: as §3
Assay [7] in a line: qHTS RealTime-Glo MT Cell Viability Assay in HEK293 cells - 0 hour (AID 1224880). Also: top concentration of the series differs between compounds; nearly all actives have a fitted effect of over 45% in size. In outline:
(§4)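 600 cells/well were plated with the nonlytic NanoLuc/prosubstrate reagent, pre-incubated 5 h, then given 23 nL of compound in DMSO. Incubation at 37 C for 40 h, with luminescence from viable-cell-reduced substrate read repeatedly from 0 h.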

The nature of assay [8]: A CellTox Green Cytotoxicity Assay to monitor cytotoxicity in HepG2 cells - 0 hour (AID 1224882). Also: nearly all actives have a fitted effect of over 35% in size. The procedure, abridged:
as §3

The nature of assay [9]: A CellTox Green Cytotoxicity Assay to monitor cytotoxicity in HepG2 cells - 32 hour (AID 1224883). Also: nearly all actives have a fitted effect of over 50% in size. Also: potency is read from the fitted curve at half-maximal effect. In outline: as §3
Assay [10] is described as follows: qHTS RealTime-Glo MT Cell Viability Assay in HEK293 cells - 8 hour (AID 1224887). Also: nearly all actives have a fitted effect of over 50% in size. Also: potency is read from the fitted curve at half-maximal effect. In outline:
as §4

Assay [11] can be described thus: A CellTox Green Cytotoxicity Assay to monitor cytotoxicity in HEK293 cells - 16 hour (AID 1224888). Also: nearly all actives have a fitted effect of over 35% in size. The procedure, abridged:
as §2

A short description of assay [12]: qHTS RealTime-Glo MT Cell Viability Assay in HepG2 cells - 0 hour (AID 1224889). Also: nearly all actives have a fitted effect of over 50% in size. The procedure, abridged:
(§5)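 HepG2 suspension premixed with RealTime-Glo reagents is plated at 600 cells per well and left 5 h at 37 C/5% CO2. Compounds in DMSO then go in, and bioluminescence reflecting viable cell number is recorded over 40 h.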

Assay [13] in a line: A CellTox Green Cytotoxicity Assay to monitor cytotoxicity in HepG2 cells - 8 hour (AID 1224890). Also: nearly all actives have a fitted effect of over 45% in size. The procedure, abridged:
as §3

Assay [14] can be described thus: qHTS RealTime-Glo MT Cell Viability Assay in HEK293 cells - 40 hour (AID 1224874). Also: nearly all actives have a fitted effect of over 50% in size. Also: potency is read from the fitted curve at half-maximal effect. The conditions noted are these: RealTime-Glo luminescence; max response: hits give low values. The procedure, abridged: as §4
Assay [15] can be described thus: qHTS RealTime-Glo MT Cell Viability Assay in HepG2 cells - 32 hour (AID 1224877). Also: nearly all actives have a fitted effect of over 55% in size. Also: potency is read from the fitted curve at half-maximal effect. The procedure, abridged: as §5
A short description of assay [16]: qHTS RealTime-Glo MT Cell Viability Assay in HepG2 cells - 16 hour (AID 1224885). Also: nearly all actives have a fitted effect of over 50% in size. The procedure, abridged:
as §5

Assay [17] can be described thus: qHTS RealTime-Glo MT Cell Viability Assay in HEK293 cells - 24 hour (AID 1224886). Also: nearly all actives have a fitted effect of over 50% in size. Also: potency is read from the fitted curve at half-maximal effect. In outline:
as §1

Assay [18] in a line: A CellTox Green Cytotoxicity Assay to monitor cytotoxicity in HEK293 cells - 8 hour (AID 1224884). Also: nearly all actives have a fitted effect of over 35% in size. The procedure, abridged: as §2

Unmarked numbers belong to inactive results. Records with an inconclusive call do not appear. Active and inactive are the calls of the source. Calls follow the shape of the dose curve; as a rule, active = well fitted curve in the direction sought with a large enough effect in the repeat runs; inconclusive = weak or mixed curves; inactive = no such curve, though single readings can be large; an effect the other way counts as inactive or inconclusive.
% is scaled to controls: 0 for no effect and ±100 for the full control effect.

For the compound `c1cc(C(c2ccc(OCC3CO3)cc2)c2ccc(OCC3CO3)cc2)ccc1OCC1CO1` (stereo not given), the Potency entry in assay [1], in assay [2], in [3], in assay [4], in assay [5] and in assay [6] was “inactive” throughout. Further, the Potency result in assay [7], in assay [8], in [9], in assay [10], in assay [11] and in [12] was “inactive” throughout. In addition, in [13], the Potency result is “inactive”.

For `Oc1ccc(N=Nc2ccccc2)cc1`, the Potency in assay [1] was 15.7 µM (active); in [14], 22.2 µM (active); in assay [17], 17.6 µM (active); in assay [10], 19.8 µM (active). Besides, the Potency result in [2], in [4], in [15], in assay [7], in assay [16] and in assay [12] was “inactive” throughout. In assay [13], the Potency entry was “inactive”.

With `Nc1ccc(N)c2ccccc12`, the Potency in [1] was 54.9 µM (active); in [4] it was 54.9 µM (active); in [5], 54.9 µM (active); in assay [6] it was 54.9 µM (active); in [9] it was 54.9 µM (active); in assay [10], 24.5 µM (active). The Potency result in assay [3], in assay [7], in assay [8], in [18], in assay [11] and in [12] was “inactive” each time. Also, the Potency result in assay [13] was “inactive”.

As for `O=C(OCC(COC(=O)c1ccccc1)(COC(=O)c1ccccc1)COC(=O)c1ccccc1)c1ccccc1`, the Potency was 43.6 µM (active) in [1], 48.9 µM (active) in assay [17] and 24.5 µM (active) in assay [10]. For the same compound, the Potency entry in assay [4], in assay [15], in assay [5], in assay [6], in assay [7] and in assay [8] was “inactive” throughout. Further, the Potency entry in assay [9], in [18], in assay [16], in assay [12] and in assay [13] was “inactive” each time.

Consider `Cc1nc(-c2ccc3c(c2)CCN(CCC2CCC(NC(=O)/C=C/c4ccc(F)cc4)CC2)CC3)no1` (stereo not given), for which the Potency result in assay [3], in [4], in assay [15], in [5], in [7] and in assay [8] was “inactive” in each case. Further, the Potency entry in assay [9], in assay [18], in assay [16], in assay [11], in [12] and in [13] was “inactive” in each case.

For the compound `CN1CCN(CCC(=O)N2c3ccccc3Sc3ccc(C(F)(F)F)cc32)CC1`, the Potency result in assay [2], in assay [7], in assay [18] and in assay [11] was “inactive” in each case. In addition, the Potency in assay [4] is 10.7 µM (active); in [15] it was 26.8 µM (active); in assay [5], 15.1 µM (active); in assay [6] it was 21.3 µM (active); in assay [9], 19 µM (active).

Turning to `CN(C/C=C/C#CC(C)(C)C)Cc1cccc2ccccc12`, the Potency entry in assay [15], in assay [5], in assay [6], in assay [7], in assay [9] and in assay [18] was “inactive” in each case. Also, the Potency entry in [16] and in [13] was “inactive” in each case.

Take `S=c1[nH]c2ccccc2s1`: the Potency result in assay [1], in [2], in [15], in [6], in assay [7] and in assay [16] was “inactive” each time. Moreover, the Potency result in assay [17], in [10] and in assay [12] was “inactive” each time. Also, the Potency in assay [3] was 43.6 µM (active).

With `Cc1cc(O)c(Cl)c(C)c1Cl`, the Potency entry in [1], in assay [15], in assay [7], in [8], in assay [16] and in assay [17] was “inactive” throughout. The Potency entry in assay [10] and in [12] was “inactive” each time. The max response in assay [14] was -27.6%. Also, the Potency in [5] was 54.9 µM (active); in assay [6], 49 µM (active); in [9] it was 54.9 µM (active).

Take `O=C(Oc1cccc2cccnc12)c1ccccc1`: the Potency result in assay [1], in assay [3], in assay [7], in [8], in assay [18] and in assay [16] was “inactive” each time. Also, the Potency entry in [17], in assay [10], in assay [11], in assay [12] and in [13] was “inactive” throughout. The max response in assay [14] was -33.8%. The Potency in [6] is 0.477 µM (active); in assay [9] it was 0.338 µM (active).

For `O=CC=C(c1ccccc1)c1ccccc1`, the Potency result in assay [2], in [4], in assay [15], in assay [5], in [6] and in [7] was “inactive” throughout. For the same compound, the Potency result in [8], in [9], in assay [18], in [16], in assay [11] and in assay [12] was “inactive” throughout. Besides, the Potency entry in assay [13] was “inactive”. Moreover, in assay [17], the Potency is 17.5 µM (active).

The values above are taken from PubChem BioAssay (Tox21).
